# In ChEMBL document CHEMBL3988442, “University of Dundee, Small-Polar-MMV Screening Library” (2021):
# Out of some 69,000 compounds screened, about 1,000 (1.4%) showed an effect of 50% or more. The sample holds strong results, similar compounds and a random draw of the others, so the mix is not that of the screen.
# Test system: Leishmania donovani
# Assay: Leishmania intramacrophage assay
# Assay type: functional, organism-based
# Design: scale not given: in the data most compounds retested in dose-response had high values
smiles,measurement,setting,value
CCN1CCN(CC(O)c2ccc(OC(F)(F)F)cc2)CC1 (configuration not stated),Percent Effect,"30 µM, 30.03 µM",18.61%
O=C1CC2(CCN(C(=O)C3CCCCC3)C2)Nc2ccccc2N1 (configuration not stated),Percent Effect,"30.3 µM, […]",29.44%
Cc1nc(CO[C@H]2CN(C(=O)c3cnoc3C)[C@@H]3COC[C@H]23)cs1.O=C(O)C(F)(F)F,Percent Effect,"30.3 µM, […]",6.994%
CCOCC(O)CN1CCN(C(=O)c2cc(C)ccc2F)CC1 (configuration not stated),Percent Effect,30 µM,-8.817%
COCCOCC(=O)NC(C#N)c1cccc(Cl)c1Cl (configuration not stated),Percent Effect,"30.3 µM, […]",-18.55%
CCOCC1c2c(ncn2C(C)C)CCN1C(=O)C1CC1 (configuration not stated),Percent Effect,"30.3 µM, […]",23.55%
Cc1ccc2c(c1)C1(CC2)CCN(c2nncs2)CC1,Percent Effect,"30 µM, 30.03 µM",8.524%
c1cc(-c2ccc3c(c2)C2(CC3)CCN(c3nncs3)CC2)ccn1,Percent Effect,"30.3 µM, […]",59.16%
O=C(O)C(F)(F)F.c1cc(-c2ccc3c(c2)CCC32CCN(c3nncs3)CC2)ccn1,Percent Effect,"30.3 µM, […]",73.19%
c1cc(-c2ccc3c(c2)CCC32CCN(c3nncs3)CC2)co1,Percent Effect,"30.3 µM, […]",-6.512%
CN(C)CC(=O)N1CCC2(CCc3ccc(-c4ccncc4)cc32)CC1.O=C(O)C(F)(F)F.O=C(O)C(F)(F)F,Percent Effect,"30.3 µM, […]",33.01%
O=C(O)C(F)(F)F.c1cncc(-c2ccc3c(c2)C2(CC3)CCN(c3nncs3)CC2)c1,Percent Effect,"30 µM, 30.03 µM",47.88%
O=C(CCc1ccco1)NS(=O)(=O)N1CCOc2ccccc21,Percent Effect,"30.3 µM, […]",39.68%
CC(=O)N1CCC(c2ccnc(Nc3cc(C(F)(F)F)ccn3)n2)C1 (configuration not stated),Percent Effect,"30.3 µM, […]",43.14%
CCCOc1cccc(-c2nc3c([nH]2)CCNC3)c1,Percent Effect,"30.3 µM, […]",25.72%
COCCN(Cc1ccccc1Cl)c1nc(CCN)nc2ccccc12,Percent Effect,"30.3 µM, […]",98.78%
O=C(NCCc1ccccc1F)NCC(O)c1cccc(F)c1 (configuration not stated),Percent Effect,30 µM,19.34%
O=C(CSc1ccncc1)NC1CC(=O)N(CCc2ccccc2)C1 (configuration not stated),Percent Effect,"30.3 µM, […]",1.719%
O=C(c1ccc(-c2ccc(O)nc2)s1)N1CCCCCC1,Percent Effect,"30.3 µM, […]",19.86%
O=C(CC1CC1)NCc1cn2c(n1)CN(C(=O)C1CCOCC1)CC2,Percent Effect,"30.3 µM, […]",-40.34%
CNC(=O)N1C[C@H]2N(c3ncccn3)CCC[C@@]2(C(=O)NCC2CC2)C1,Percent Effect,"30.3 µM, […]",18.69%
COc1cccc(CN2CCCC3(CCN(C(=O)N4CCCC4)C3)C2)c1.O=C(O)C(F)(F)F (configuration not stated),Percent Effect,"30.3 µM, […]",1.476%
Cc1cc2nc(C(C)C)cc(N3CCC(N(C)C)C3)n2n1 (configuration not stated),Percent Effect,"30.3 µM, […]",15.59%
Cc1nc(N(C)C)nc(-c2cccc(-c3ccn(CCCF)n3)c2)c1C,Percent Effect,"30.3 µM, […]",-3.93%
CC(Nc1ncnc2c1CCNCC2)c1nc2c(s1)CCCC2 (configuration not stated),Percent Effect,"30.3 µM, […]",11.97%
CN1CCC(c2nnc3ccc(C(=O)N4CCCCC4)cn23)C1.O=C(O)C(F)(F)F (configuration not stated),Percent Effect,"30.3 µM, […]",20.31%
Cc1cc(C(=O)NCc2cccnc2N2CCCC(O)C2)c(C)o1 (configuration not stated),Percent Effect,"30.3 µM, […]",26.29%
CCc1nc(C)cc(N2CCCC(C(=O)c3ccc(OC)cc3C)C2)n1 (configuration not stated),Percent Effect,"30.3 µM, […]",50.79%
COc1ccc(C(=O)C2CCCN(c3cc(N)ncn3)C2)c(C)c1 (configuration not stated),Percent Effect,"30.3 µM, […]",55.56%
COc1ccc(C(=O)C2CCCN(c3cc(OC)ncn3)C2)c(C)c1 (configuration not stated),Percent Effect,"30.3 µM, […]",27.19%
COc1ccc(C(=O)C2CCCN(c3cnccn3)C2)c(C)c1 (configuration not stated),Percent Effect,"30.3 µM, […]",7.713%
CCn1ncc(-c2cc(C(F)(F)F)nc(N3CCC(N)CC3)n2)c1C,Percent Effect,"30.3 µM, […]",100.6%
CCc1nn(C)c(Cl)c1CN1C[C@@H](NC(=O)N(C)C)[C@H](C(C)C)C1,Percent Effect,"30.3 µM, […]",11.23%
CSCCC(=O)NCc1cc2n(n1)CCCN(C1CCCCC1)C2,Percent Effect,"30.3 µM, […]",-17.68%
COc1ccccc1N1CC(NC(=O)Cn2cc(C)nn2)CC1=O (configuration not stated),Percent Effect,"30.3 µM, […]",4.572%
Cn1cncc1CN1CCCC1c1cncc(Oc2ccc(Cl)cc2)n1 (configuration not stated),Percent Effect,"30.3 µM, […]",60.52%
CCS(=O)(=O)N1CCOC2(CCCN(c3cnccn3)C2)C1.O=C(O)C(F)(F)F (configuration not stated),Percent Effect,"30.3 µM, […]",26.09%
O=c1[nH]ncc(NCCOc2ccc3c(c2)OCO3)c1Cl,Percent Effect,"30.3 µM, […]",33.23%
Cc1ccccc1C(CNc1ncnc2c1CCNCC2)N(C)C (configuration not stated),Percent Effect,"30.3 µM, […]",-7.029%
NC(=O)CN1CCC(OCc2ccc(Cl)c(Cl)c2)CC1,Percent Effect,"30.3 µM, […]",39.98%
Cc1cc(N2CCCC(O)(CN(C)C)CC2)nc(-c2ccccc2)n1 (configuration not stated),Percent Effect,"30.3 µM, […]",63.47%
O=C(NCCc1ccc(F)cc1)C1CN(C(=O)Cn2cncn2)C1,Percent Effect,"30.3 µM, […]",19.84%
CC(=O)c1cccc(OCCCC(=O)N(C)Cc2cnn(C)c2)c1,Percent Effect,"30.3 µM, […]",-2.967%
O=C(CN(Cc1cccc(F)c1)CC1CCCO1)N1CCCC1 (configuration not stated),Percent Effect,"30.3 µM, […]",-8.596%
COc1ccc(-c2cc(CNc3ncnc4c3CCNCC4)no2)cc1,Percent Effect,"30.3 µM, […]",66.16%
CCNC(=O)[C@@H]1C[C@H](N)CN1Cc1ccc(-c2cc[nH]n2)o1,Percent Effect,"30.3 µM, […]",11.56%
Cc1nn(-c2ccccn2)c(C)c1[C@@H]1C=C[C@@H](NC(=O)NC(C)C)C1,Percent Effect,"30.3 µM, […]",10.96%
c1cncc(-c2noc(CNc3ncnc4c3CCNCC4)n2)c1,Percent Effect,"30.3 µM, […]",35.11%
O=C(NC1CCOCC1)c1cccc(C2CCCNC2)c1 (configuration not stated),Percent Effect,"30.3 µM, […]",-13.02%
O=C(NCCn1nc2ccccn2c1=O)c1sccc1-c1ccccc1,Percent Effect,30 µM,25.6%
CCOc1cc(-c2cc(=O)n3c(n2)CCCCC3)ccc1O,Percent Effect,"30.3 µM, […]",-28.99%
CCc1cc(N2CCC(NCCc3ccccc3F)CC2)nc(C)n1,Percent Effect,"30.3 µM, […]",63.92%
COCCN(Cc1cccs1)c1nc(CCN)nc2ccccc12,Percent Effect,"30.3 µM, […]",70.83%
CCOc1cc(C(=O)N2CCN(CC)CC2)cc2occc12,Percent Effect,"30.3 µM, […]",-20.1%
CCc1nc2n(n1)CCCC2NC(=O)Nc1cc(OC)ccc1C (configuration not stated),Percent Effect,"30.3 µM, […]",6.976%
COc1ccc(C(=O)C2CCCN(c3nccc(N)n3)C2)c(C)c1 (configuration not stated),Percent Effect,"30.3 µM, […]",44.3%
CC1(C)COCCN1C(=O)CCc1nc(-c2ccncc2)no1,Percent Effect,"30.3 µM, […]",0.2365%
CC1CCN(CC(=O)NC2CCN(C(C)c3ccccc3)CC2)CC1.Cl (configuration not stated),Percent Effect,"30.3 µM, […]",0.5624%
CCn1ccc(-c2cc(NCCCOc3cccc(C)c3)nc(C)n2)n1,Percent Effect,"30.3 µM, […]",7.258%
CCn1ccc(-c2cc(NCCCOc3ccccc3C)nc(C)n2)n1,Percent Effect,"30.3 µM, […]",56.31%
COc1ccccc1OCCNCCn1cccn1,Percent Effect,30 µM,30.77%
Cc1ccc(C(=O)N2C[C@@H](N3CCN(C)CC3)[C@H]3OCCC[C@H]32)cn1,Percent Effect,"30.3 µM, […]",22.91%
CNC(=O)[C@@H]1C[C@H]2CN(Cc3nccs3)C[C@H]2N1C.O=C(O)C(F)(F)F.O=C(O)C(F)(F)F,Percent Effect,"30 µM, 30.03 µM",9.102%
CN(C)C[C@H]1C[C@@H](CO)CN(C(=O)c2cc(=O)[nH]c3cc(F)ccc23)C1,Percent Effect,"30.3 µM, […]",30.17%
CC1CN(C(=O)c2cc(=O)[nH]c3ccc(F)cc23)CCO1 (configuration not stated),Percent Effect,"30.3 µM, […]",-3.043%
CN(C)C[C@@H]1[C@H]2CN(C(=O)c3cc(=O)[nH]c4ccc(F)cc34)C[C@@H]12,Percent Effect,"30.3 µM, […]",55.47%
CCOC(=O)C1CCN(c2nccc(-n3nc(C)cc3C)n2)CC1,Percent Effect,"30.3 µM, […]",24.33%
Cc1cnc(N2CC(C(=O)N3CCOCC3)C3(CCOCC3)C2)nc1 (configuration not stated),Percent Effect,"30.3 µM, […]",0.6566%
Cn1ccc(C(=O)N2CCCC(Cc3cccc4ncccc34)C2)n1 (configuration not stated),Percent Effect,"30 µM, 30.03 µM",74.08%
COCCNc1cc(-c2cccc(C(=O)O)c2C)c2cc[nH]c2n1,Percent Effect,"30.3 µM, […]",27.05%
Cc1cc(C(=O)NCCN2CCCC(C)C2)nn1C(C)(C)C (configuration not stated),Percent Effect,"30.3 µM, […]",12.01%
CN(C)C(=O)c1cncnc1-c1ccc(CNC(=O)C2CCCO2)cc1 (configuration not stated),Percent Effect,"30.3 µM, […]",-46.25%
O=C1CC2(CCN(CC3CC3)CC2)CN1Cc1cc(F)cc(F)c1,Percent Effect,"30.3 µM, […]",59.82%
O=C1CC2(CCN(CC3CCOC3)CC2)CN1Cc1cc(F)cc(F)c1 (configuration not stated),Percent Effect,"30 µM, 30.03 µM",41.14%
O=C1CC2(CCN(CCO)CC2)CN1Cc1cc(F)cc(F)c1,Percent Effect,"30 µM, 30.03 µM",24.96%
Cc1cc(C(N)=O)c2c(Br)cccc2n1,Percent Effect,"30.3 µM, […]",-10.76%
c1ccc2c(N3CCOC(Cn4cccn4)C3)ncnc2c1 (configuration not stated),Percent Effect,"30.3 µM, […]",-0.8022%
c1cnn(CC2CN(c3ncnc4ccsc34)CCO2)c1 (configuration not stated),Percent Effect,"30 µM, 30.03 µM",45.92%
c1cnn(CC2CN(c3ncnc4sccc34)CCO2)c1 (configuration not stated),Percent Effect,"30 µM, 30.03 µM",57.28%
CN(C)CC1CN(c2ncnc3ccsc23)CCO1 (configuration not stated),Percent Effect,"30.3 µM, […]",16.39%
Cc1cnn(CC2CN(c3ncnc4ccccc34)CCO2)c1 (configuration not stated),Percent Effect,"30 µM, 30.03 µM",53.49%
Cc1cnn(CC2CN(c3ncnc4ccsc34)CCO2)c1 (configuration not stated),Percent Effect,"30 µM, 30.03 µM",66.34%
Cc1cnn(CC2CN(c3ncnc4[nH]ccc34)CCO2)c1 (configuration not stated),Percent Effect,30 µM,4.128%
c1nc(N2CCOC(Cn3cncn3)C2)c2sccc2n1 (configuration not stated),Percent Effect,"30.3 µM, […]",23.8%
c1cnn(CC2CN(c3ncnc4[nH]ccc34)CCO2)c1 (configuration not stated),Percent Effect,30 µM,1.835%
Cc1nc2cc(C(=O)N(CCC#N)CC3CCCO3)ccc2[nH]1 (configuration not stated),Percent Effect,"30.3 µM, […]",5.976%
Cc1nn(C)c(C)c1OCC(=O)NCC(O)Cc1ccccc1 (configuration not stated),Percent Effect,"30.3 µM, […]",-11.07%
CC(C)(C)CC(=O)NS(=O)(=O)c1ccc(F)cc1C(F)(F)F,Percent Effect,"30.3 µM, […]",3.58%
CNS(=O)(=O)c1ccc(C(=O)N2CCCC2c2ccccc2C)o1 (configuration not stated),Percent Effect,30 µM,17.32%
O=C(Cn1ccc2sccc2c1=O)NCCCc1ccccc1,Percent Effect,"30.3 µM, […]",1.811%
Cc1cccc(CN2CCCC3(CCN(CC(=O)N(C)C)C3=O)C2)n1.O=C(O)C(F)(F)F (configuration not stated),Percent Effect,"30.3 µM, […]",-21.17%
Cc1ccc(C(=O)Nc2ccc3c(c2)N(C)CCN(C)C3)c(=O)[nH]1,Percent Effect,"30.3 µM, […]",4.534%
NC1(CN2CCCCC2)CCCCC1,Percent Effect,"30.3 µM, […]",-14.65%
Cc1nc(CN2CCCn3c(nc(Cn4cncn4)cc3=O)C2)cs1.O=C(O)C(F)(F)F,Percent Effect,"30.3 µM, […]",16.7%
CCOC(=O)Cc1n[nH]c(-c2cncc(Br)c2)n1,Percent Effect,"30.3 µM, […]",100.5%
CCNC(=O)Cc1n[nH]c(-c2cncc(Br)c2)n1,Percent Effect,"30.3 µM, […]",-72.67%
CNC(=O)Cc1n[nH]c(-c2cncc(Br)c2)n1,Percent Effect,"30.3 µM, […]",-1.104%
